In PubChem BioAssay:
Active and inactive are the calls of the source. Unless noted, how the calls were made is not given here.

Columns and labels:
[1] = anti-His antibody binders, primary screen, artefact control for SMM control protein annotation, biochemical, small-molecule microarray, 635 nm fluorescence (AID 1128); conditions: anti-His Alexa647 antibody binding, higher = more signal;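 further: score merges feature fluorescence with signal-to-noise for each printed compound spot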
[2] = test system: Human papillomavirus type 1a E7 protein (residues 1-88); assay: HPV1a E7 small-molecule binders, primary screen, biochemical, small-molecule microarray, residues 1-88, 635 nm (AID 1129); conditions: small-molecule microarray binding, fluorescence 635 nm; higher = more signal
[3] = target: Focal adhesion kinase 1 (Homo sapiens) (UniProt Q05397); assay: small-molecule microarray binders of FAK, primary screen, biochemical, 635/667 nm fluorescence, BSA, DTT (AID 1130); conditions: PTK2 binding, 635 nm fluorescence, higher = more signal;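 further: composite of spot emission at 667 nm and signal to noise over triplicate slides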
Sequence of Focal adhesion kinase 1 (Homo sapiens) (Q05397 whole entry, looked up): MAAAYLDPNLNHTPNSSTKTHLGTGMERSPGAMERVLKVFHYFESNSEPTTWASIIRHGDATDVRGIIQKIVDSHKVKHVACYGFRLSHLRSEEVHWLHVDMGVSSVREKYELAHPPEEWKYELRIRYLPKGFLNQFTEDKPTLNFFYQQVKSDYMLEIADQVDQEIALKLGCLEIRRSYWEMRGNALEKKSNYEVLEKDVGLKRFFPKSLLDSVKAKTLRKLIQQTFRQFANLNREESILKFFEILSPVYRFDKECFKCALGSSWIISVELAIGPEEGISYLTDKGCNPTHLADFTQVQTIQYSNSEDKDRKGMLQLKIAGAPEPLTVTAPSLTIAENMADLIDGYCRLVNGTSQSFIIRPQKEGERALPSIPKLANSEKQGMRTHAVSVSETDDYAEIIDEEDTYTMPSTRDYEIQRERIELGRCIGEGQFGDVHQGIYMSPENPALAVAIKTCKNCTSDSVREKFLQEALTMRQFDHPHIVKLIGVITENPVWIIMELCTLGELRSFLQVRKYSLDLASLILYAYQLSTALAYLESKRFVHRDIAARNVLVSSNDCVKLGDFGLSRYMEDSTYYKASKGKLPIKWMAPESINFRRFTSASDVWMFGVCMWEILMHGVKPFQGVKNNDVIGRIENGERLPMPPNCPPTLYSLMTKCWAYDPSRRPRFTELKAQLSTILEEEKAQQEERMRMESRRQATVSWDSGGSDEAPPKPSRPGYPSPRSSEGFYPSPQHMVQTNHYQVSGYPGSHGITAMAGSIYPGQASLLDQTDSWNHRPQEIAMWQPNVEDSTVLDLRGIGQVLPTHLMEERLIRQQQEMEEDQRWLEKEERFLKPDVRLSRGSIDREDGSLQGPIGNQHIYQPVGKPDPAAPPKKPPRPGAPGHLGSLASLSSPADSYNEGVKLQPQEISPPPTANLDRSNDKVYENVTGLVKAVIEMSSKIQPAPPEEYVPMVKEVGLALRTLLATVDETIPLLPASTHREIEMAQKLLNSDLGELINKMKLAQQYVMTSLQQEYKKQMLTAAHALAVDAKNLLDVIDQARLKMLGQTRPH

[4] = test system: Fibrinogen (Alexa647-labelled); assay: fibrinogen binders on compound microarrays, profiling panel, artefact control for SMM control-protein annotation, biochemical, small-molecule microarray, 635/667 nm fluorescence (AID 1131); conditions: fibrinogen-A647 binding fluorescence, higher = more signal;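 further: z-score merges 667 nm fluorescence with per-spot signal-to-noise over triplicate slides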
[5] = target: Follistatin (Homo sapiens) (UniProt P19883); assay: follistatin binders on small-molecule microarrays, primary screen, biochemical, small-molecule microarray, 635/667 nm fluorescence (AID 1132); conditions: FST binding, 635 nm fluorescence, higher = more signal
Sequence of Follistatin (Homo sapiens) (P19883 whole entry, looked up): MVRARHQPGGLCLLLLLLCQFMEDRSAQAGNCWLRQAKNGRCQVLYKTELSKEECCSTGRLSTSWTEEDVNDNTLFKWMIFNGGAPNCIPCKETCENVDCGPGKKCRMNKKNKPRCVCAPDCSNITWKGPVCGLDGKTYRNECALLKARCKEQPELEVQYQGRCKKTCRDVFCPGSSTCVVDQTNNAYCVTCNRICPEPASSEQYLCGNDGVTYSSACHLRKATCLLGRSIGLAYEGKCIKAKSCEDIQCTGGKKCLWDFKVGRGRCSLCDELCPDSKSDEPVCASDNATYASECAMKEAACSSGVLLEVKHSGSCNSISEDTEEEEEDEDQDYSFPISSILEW

[6] = target: Fibroblast growth factor 2 (Homo sapiens) (UniProt P09038); assay: FGF2 binders on small-molecule microarrays, primary screen, biochemical, small-molecule microarray, 635/667 nm fluorescence (AID 1133); conditions: small-molecule microarray binding, FGF2, fluorescence 635/667; higher = more signal
Sequence of Fibroblast growth factor 2 (Homo sapiens) (P09038 whole entry, looked up): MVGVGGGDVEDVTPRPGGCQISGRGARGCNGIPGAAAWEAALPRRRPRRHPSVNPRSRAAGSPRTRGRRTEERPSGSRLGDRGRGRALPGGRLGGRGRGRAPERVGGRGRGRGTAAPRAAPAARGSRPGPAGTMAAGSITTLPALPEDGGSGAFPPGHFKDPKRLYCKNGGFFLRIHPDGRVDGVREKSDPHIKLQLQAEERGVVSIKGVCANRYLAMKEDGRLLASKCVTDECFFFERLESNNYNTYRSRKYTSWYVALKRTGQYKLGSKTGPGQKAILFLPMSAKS

[7] = mitochondrial membrane potential change in A549 cells, profiling panel, cell-based, JC-1 fluorescence, basal, 24 h, 100 nL (AID 1138); conditions: higher = more signal;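 further: A549 lung adenocarcinoma cells under basal conditions with no added stimulus; test concentration not given here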
[8] = test system: Lefty1; assay: Lefty1 binders on small-molecule microarrays, primary screen, biochemical, small-molecule microarray, 635/667 nm fluorescence (AID 1139); conditions: small-molecule microarray binding, fluorescence 635/667; higher = more signal
[9] = test system: wheat germ agglutinin (Triticum aestivum), Alexa647-labelled; assay: wheat germ agglutinin binders on compound microarrays, profiling panel, artefact control for SMM control-protein annotation, biochemical, small-molecule microarray, 635/667 nm fluorescence (AID 1140); conditions: WGA-A647 binding, 635 nm fluorescence, higher = more signal;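 further: score merges 667 nm feature emission with signal to noise over triplicate slides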
[10] = target: Luciferin 4-monooxygenase (Photinus pyralis) (UniProt P08659); assay: firefly luciferase enzyme inhibitors, primary screen, biochemical, luminescence, purified enzyme, 2006 set (AID 1141); conditions: SteadyGlo luminescence, 30 min, higher = more signal, called active from +8 up or from −8 down;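 further: cell-free assay with purified firefly luciferase at 100 ng per well in PBS; test concentration not given here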
Sequence of Luciferin 4-monooxygenase (Photinus pyralis) (P08659 whole entry, looked up): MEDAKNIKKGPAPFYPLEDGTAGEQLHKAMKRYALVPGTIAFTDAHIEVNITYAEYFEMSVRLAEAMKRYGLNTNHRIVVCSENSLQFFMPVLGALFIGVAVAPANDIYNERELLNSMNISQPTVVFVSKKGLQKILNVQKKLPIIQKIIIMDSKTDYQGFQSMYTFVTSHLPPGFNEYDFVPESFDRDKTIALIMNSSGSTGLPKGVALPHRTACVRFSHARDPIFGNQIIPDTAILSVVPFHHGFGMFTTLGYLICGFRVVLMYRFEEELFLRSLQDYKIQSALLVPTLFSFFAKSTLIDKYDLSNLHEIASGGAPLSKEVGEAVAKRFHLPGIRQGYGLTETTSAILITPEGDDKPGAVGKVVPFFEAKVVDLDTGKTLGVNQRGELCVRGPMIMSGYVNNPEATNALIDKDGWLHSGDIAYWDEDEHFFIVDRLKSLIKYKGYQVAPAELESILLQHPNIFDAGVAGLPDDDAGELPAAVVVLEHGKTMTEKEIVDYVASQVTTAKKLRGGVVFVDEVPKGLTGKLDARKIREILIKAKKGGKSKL

[11] = test system: Wnt5a (protein binding on small-molecule microarray); assay: Wnt5a binders on small-molecule microarray, primary screen, biophysical, 635/667 nm fluorescence (AID 1142); conditions: 635 nm fluorescence, higher = more signal;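 further: fluorescence read at 667 nm with signal to noise per printed feature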
[12] = cell viability in Huh7 cells, primary screen, cytotoxicity control for HCV replication inhibitor project, CellTiter-Glo luminescence, basal, 48 h (AID 1143); conditions: Huh7 HCV replicon, higher = more signal, called active from +8 up or from −8 down;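 further: Huh7 hepatoma cells carrying a hepatitis C replication reporter with no stimulus; test concentration not given here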
[13] = P. aeruginosa biofilm formation inhibitors, primary screen, PAO1 strain, BacTiter-Glo luminescence, LB-PBS (AID 1144); conditions: 12 h, higher = more signal
[14] = CREB reporter modulators without forskolin, primary screen, cell-based, PC12, CRE-LacZ reporter, unstimulated (AID 1145); conditions: no forskolin, luminescence, 4.5 h, higher = more signal, called active from +8 up or from −8 down
[15] = CREB reporter modulators under forskolin, primary screen, cell-based, PC12, CRE-LacZ reporter, forskolin-stimulated (AID 1146); conditions: luminescence, 4.5 h, higher = more signal, called active from +8 up or from −8 down;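 further: PC12 cells with 6xCRE LacZ reporter stimulated by forskolin 10 µM; beta-galactosidase reporter signal reflecting CREB driven transcription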
[16] = target: Streptavidin (Streptomyces avidinii) (UniProt P22629); assay: streptavidin binders on small-molecule microarray, primary screen, artefact control for SMM compound annotation, biophysical, 635/667 nm fluorescence (AID 1147); conditions: streptavidin binding, higher = more signal;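 further: signal reflects streptavidin binding to arrayed compounds as a control protein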
Sequence of Streptavidin (Streptomyces avidinii) (P22629 whole entry, looked up): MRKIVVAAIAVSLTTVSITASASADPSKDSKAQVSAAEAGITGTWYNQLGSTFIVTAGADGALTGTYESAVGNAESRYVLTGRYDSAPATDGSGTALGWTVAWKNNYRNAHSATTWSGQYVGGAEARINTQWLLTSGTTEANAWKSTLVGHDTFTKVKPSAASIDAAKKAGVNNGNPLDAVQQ

[17] = small-molecule binders of probe aInhba, primary screen, biochemical, small-molecule microarray, 635/667 nm fluorescence (AID 1148); conditions: higher = more signal;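 further: score merges 667nm spot fluorescence with signal-to-noise for antibody binding to printed compounds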
[18] = target: Torsin-1A (Homo sapiens) (UniProt O14656); assay: torsin A binders from cell lysate, primary screen, small-molecule microarray, wild-type, 635/667 nm (AID 1149); conditions: COS7 hTOR1A-WT lysate, 635 nm fluorescence, higher = more signal
Sequence of Torsin-1A (Homo sapiens) (O14656 whole entry, looked up): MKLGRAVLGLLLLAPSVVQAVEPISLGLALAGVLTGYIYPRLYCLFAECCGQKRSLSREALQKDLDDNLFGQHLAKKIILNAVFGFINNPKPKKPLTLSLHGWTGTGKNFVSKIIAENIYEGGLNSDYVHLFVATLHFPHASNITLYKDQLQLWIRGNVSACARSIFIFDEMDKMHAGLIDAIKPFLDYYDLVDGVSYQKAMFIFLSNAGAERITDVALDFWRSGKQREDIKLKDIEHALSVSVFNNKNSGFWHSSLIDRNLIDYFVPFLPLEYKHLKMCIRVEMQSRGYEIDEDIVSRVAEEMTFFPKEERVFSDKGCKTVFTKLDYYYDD

[19] = target: Torsin-1A (Homo sapiens) (UniProt O14656); assay: small-molecule binders of mutant TOR1A in lysate, primary screen, cell lysate, small-molecule microarray, COS7 lysate, 635/667 nm fluorescence (AID 1150); conditions: COS7 hTOR1A mutant lysate, 635 nm fluorescence, higher = more signal;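 further: score pools 667 nm emission and signal to noise measuring lysate protein binding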
[20] = test system: Sonic hedgehog protein (Shh); assay: small-molecule binders of Shh protein, primary screen, biochemical, small-molecule microarray, 635/667 nm fluorescence (AID 1151); conditions: small-molecule microarray binding, 635 nm fluorescence; higher = more signal;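 further: Shh protein binding to compounds spotted on small-molecule microarray slides; score combines spot fluorescence intensity with signal-to-noise across triplicate slides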

Compound	composite z-score [1]	composite z-score [2]	composite z-score [3]	composite z-score [4]	composite z-score [5]	composite z-score [6]	z-score [7]	composite z-score [8]	composite z-score [9]	z-score [10]	composite z-score [11]	z-score [12]	z-score [13]	z-score [14]	z-score [15]	composite z-score [16]	composite z-score [17]	composite z-score [18]	composite z-score [19]	composite z-score [20]
COc1ccc([Si](C)(C)[C@@H]2[C@@H](CCO)O[C@]3(C(=O)N(Cc4ccc(N5C(=O)c6ccccc6Oc6ccccc65)cc4)c4ccccc43)[C@H]2C)cc1	0.0758	-0.235	-0.394	-0.0953	-0.163	-1.1	-0.285	0.0179	0.104	0.173 (inactive)	-0.355	-7.17 (inactive)	-0.734 (inactive)	2.5 (inactive)	0.286 (inactive)	-0.132	-0.179	-1.04	-0.949	0.0769
C=C(COC)/C(=C/C[C@@H](OC(=O)c1ccncc1)c1cccc(OCCO)c1)c1cc(C(=O)OC)ccc1OC	0.0301	0.942	-0.0044	0.199	1.42	2	1.28	1.63	0.181	-1.11 (inactive)	0.996	-8.13 (active)	-0.0417 (inactive)	23.7 (active)	-0.376 (inactive)	-0.0673	0.709	2.64	1.49	2.11
CCC[C@@H]1C[C@@]1(CCC)[C@@H](NC(=O)c1cccs1)c1ccc(Cl)cc1	-0.449	-0.375	-0.352	0.7	-1.42	-0.639	-0.101	-1.69	0.152	-2.2 (inactive)	-0.551	-2.21 (inactive)	0.803 (inactive)	1.15 (inactive)	-0.127 (inactive)	-0.7	-0.211	-0.312	-0.412	-0.949
COCCOC(=O)N1C(=O)[C@@]2(c3ccccc31)[C@H](c1ccc(OCCO)cc1)N1[C@H](c3ccccc3)[C@H](c3ccccc3)OC(=O)[C@H]1[C@@H]2C(=O)NC[C@H](O)c1ccccc1	1.95	1.23	0.327	0.937	1.32	1.03	0.414	0.714	1.05	-0.652 (inactive)	0.385	-1.49 (inactive)	0.109 (inactive)	0.891 (inactive)	10.1 (active)	0.258	0.268	1.19	0.662	2.04
C=CCOC(=O)[C@@H]1[C@H]2C(=O)O[C@H](c3ccccc3)[C@H](c3ccccc3)N2[C@H](c2ccc(OCCOC(=O)[C@@H]3C[C@@H]4C(=O)N[C@@H](CCCCNC(C)=O)C(=O)N4[C@@H]3c3ccc(O)cc3)cc2)[C@@]12C(=O)Nc1ccc(I)cc12	1.73	1.21	0.478	0.207	1.41	1.62	-1.37	1.37	0.412	-0.576 (inactive)	0.681	-0.0705 (inactive)	-0.128 (inactive)	-0.805 (inactive)	-1.32 (inactive)	-0.0068	0.591	0.928	0.27	1.81
